# Screening results (PubChem BioAssay)
# Shown are actives, neighbours in structure and some others; about 12% of the full set was active somewhere.
# ROMK mod: human ROMK K+ channel modulation, primary screen; B-score at 10 µM; Tet-inducible ROMK, thallium flux fluorescence; actives lie on both sides; P48048; hit rate 2% among 130,000;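 active means signal ratio slope over the read window, or its plate-corrected B-score, at least 3 SD from the plate mean, either direction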;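 further: B-score of the F/F0 ratio slope over 7 to 12 s after thallium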
# m-calpain inh: blocks pig calpain II enzyme activity; purified calpain II, fluorogenic peptide substrate, 30 min; inhibition, % at 16 µM; hit rate 0.37% among 220,000; AID 1236;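 active means inhibition above about 50%, limit read from the data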
# Lmaj promast: Leishmania major promastigote growth inhibition; Leishmania major promastigotes, resazurin fluorescence viability; inhibition, % at 10 µM; hit rate 9% among 200,000; in the data active means inhibition above about 50%;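 further: promastigotes grown with compound for 44 hours at 28 °C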
# WT yeast gro inh: growth inhibition of WT yeast, mitochondrial fusion screen. mitochondrial fusion phenotypic screen, WT strain. inhibition, % at 10 µM. hit rate 2.1% among 190,000; in the data active means inhibition above about 58%; tested in S. cerevisiae
# Cl transport mod: KCC2 (human) Cl- transport modulation; hit rate 2.2% among 190,000; KCC2 cells, thallium flux FluoZin-2 fluorescence; B-score of Tl+ flux slope (higher = more flux/activation; lower = inhibition) at 10 µM; AID 1456; Q9H2X9;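 active means thallium flux slope and its plate-corrected score both differing from the plate sample mean at a set confidence after two filtering rounds, in either direction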;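 further: slope of fluorescence scaled to starting intensity during 10 to 20 s after thallium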
# Target sequence (Q9H2X9 whole entry, looked up): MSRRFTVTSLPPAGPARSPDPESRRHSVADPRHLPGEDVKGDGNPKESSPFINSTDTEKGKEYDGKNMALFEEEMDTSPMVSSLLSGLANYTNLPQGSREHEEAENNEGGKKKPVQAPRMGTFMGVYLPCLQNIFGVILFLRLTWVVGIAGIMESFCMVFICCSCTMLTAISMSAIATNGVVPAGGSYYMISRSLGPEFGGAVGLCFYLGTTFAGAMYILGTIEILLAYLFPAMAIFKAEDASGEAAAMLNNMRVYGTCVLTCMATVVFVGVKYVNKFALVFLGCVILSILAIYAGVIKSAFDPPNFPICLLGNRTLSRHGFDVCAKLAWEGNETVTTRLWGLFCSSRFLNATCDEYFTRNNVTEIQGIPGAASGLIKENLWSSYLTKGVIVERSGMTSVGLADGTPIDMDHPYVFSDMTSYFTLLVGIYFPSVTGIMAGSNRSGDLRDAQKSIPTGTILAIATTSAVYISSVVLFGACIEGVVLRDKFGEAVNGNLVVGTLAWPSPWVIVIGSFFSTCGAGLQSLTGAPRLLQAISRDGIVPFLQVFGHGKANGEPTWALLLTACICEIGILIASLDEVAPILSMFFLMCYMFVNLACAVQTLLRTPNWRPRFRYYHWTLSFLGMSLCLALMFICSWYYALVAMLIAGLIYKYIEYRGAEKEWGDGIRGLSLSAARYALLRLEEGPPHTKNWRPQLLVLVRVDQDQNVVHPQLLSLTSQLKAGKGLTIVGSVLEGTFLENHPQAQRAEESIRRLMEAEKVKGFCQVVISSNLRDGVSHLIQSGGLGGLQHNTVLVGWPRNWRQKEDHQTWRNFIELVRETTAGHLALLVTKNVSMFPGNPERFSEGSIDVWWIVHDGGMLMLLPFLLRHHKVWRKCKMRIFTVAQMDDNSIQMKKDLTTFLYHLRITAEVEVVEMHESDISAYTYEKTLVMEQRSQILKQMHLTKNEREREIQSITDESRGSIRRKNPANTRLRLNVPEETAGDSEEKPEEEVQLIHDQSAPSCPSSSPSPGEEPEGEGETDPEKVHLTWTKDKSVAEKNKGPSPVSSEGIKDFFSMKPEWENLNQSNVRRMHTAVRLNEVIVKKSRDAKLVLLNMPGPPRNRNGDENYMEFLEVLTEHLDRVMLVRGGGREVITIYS
# KCC2 sec1: confirmation of human KCC2 transport modulators. shares compounds with Cl transport mod. HEK293-KCC2, thallium flux, FluoZin2 fluorescence; hits give high values. normalised thallium flux (F/F0 slope) at 10 µM. hit rate 15% among 3,700. AID 1713;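 active means thallium flux slope above the same plate's solvent-only control mean plus 3 SD; inconclusive means the two replicate wells disagree; inactive means no significant difference from solvent-only control wells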
# KCC2 bumet counter: thallium flux persisting under bumetanide in KCC2 cells, counter-screen secondary assay; shares compounds with Cl transport mod; HEK293-KCC2 + bumetanide/ouabain, thallium flux FluoZin2; hits give high values; normalized thallium flux at 10 µM; hit rate 49% among 3,700; AID 1714;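 active means thallium entry rate above the same plate's blocked-transporter control wells by more than 3 SD; inconclusive means the two repeat wells disagree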;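 further: raw slope of fluorescence over initial fluorescence between 10 and 20 s after thallium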
# KCC2 secondary2: KCC2 (human) modulation, second secondary assay; AID 1715; HEK293-KCC2, thallium flux FluoZin2 fluorescence; actives lie on both sides; F/F0 rise rate, 10–20 s post-thallium; hit rate 23% among 3,700; shares compounds with Cl transport mod; normalized thallium flux at 10 µM;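 active means thallium flux slope more than 3 SD above or below the plate's solvent-only control mean, mostly below; inconclusive means the two repeat wells disagreed; inactive means no significant shift from solvent-only controls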;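 further: raw slope with 0.1% DMSO as baseline and bumetanide as block control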
# HEK counter1: acts in parental HEK cells, KCC2 counter-screen. shares compounds with Cl transport mod. HEK293 parental cells, thallium flux FluoZin2, ouabain; baseline-ratio fluorescence slope, 10–20 s after thallium. thallium flux rate (normalised fluorescence) at 10 µM. hit rate 46% among 3,700;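 active means thallium flux rate significantly above the same plate's solvent-only control wells, beyond their mean plus 3 SD; inconclusive means the two replicate wells gave conflicting results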
# KCC2 retest ouab: modulates human KCC2 on retest with ouabain; raw Tl+ flux slope (below DMSO = inhibition, above = activation) at 10 µM; shares compounds with Cl transport mod; hit rate 48% among 3,700; HEK293-KCC2, thallium flux FluoZin2 fluorescence; bidirectional: low = inhibitor, high = activator; AID 1717;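 active means thallium flux slope beyond 3 SD from same-plate DMSO control mean in most replicates, usually higher, sometimes lower; inconclusive means repeat tests gave conflicting results; inactive means no significant difference from controls in most replicates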;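 further: slope of initial-normalized fluorescence between seconds 10 and 20 after thallium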
# HEK293 Tl flux2: parental HEK flux effect, counter-screen 2; HEK293 parental, thallium flux FluoZin-2 fluorescence slope; shares compounds with Cl transport mod; hit rate 33% among 3,700; thallium flux slope at 10 µM; AID 1718;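 active means thallium flux slope above the same plate's solvent-control mean plus 3 SD in both duplicate wells; inconclusive means duplicate wells that disagreed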;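 further: run without ouabain in cells lacking the KCC2 cotransporter; slope of fluorescence scaled to its starting value between 10 and 20 s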
# Active calls of the source: *; ? = inconclusive; nt = not tested or not shown.
SMILES,ROMK mod,m-calpain inh,Lmaj promast,WT yeast gro inh,Cl transport mod,KCC2 sec1,KCC2 bumet counter,KCC2 secondary2,HEK counter1,KCC2 retest ouab,HEK293 Tl flux2
O=C(Cc1ccc(Cl)cc1)Nc1ccc(Br)cc1,-0.36,-2,-7,3,0.73,nt,nt,nt,nt,nt,nt
Cc1cccc(N/C(=N\S(=O)(=O)c2ccccc2)C(F)(F)F)c1,nt,5,-5,5,nt,0.0053,?,0.029,0.01*,0.02,0.011
CC(=O)c1cccc(NC(=S)NC(=O)c2ccc(C)cc2Cl)c1,0.51,28,-1,13,21*,0.0058,0.062*,?,0.019*,0.036*,0.019*
C/C(Cl)=C\Cn1c(O)c(N=NC(N)=S)c2ccccc21,1.3,-7,4,-31,42*,?,0.06*,0.062*,0.047*,0.058*,0.045*
COC(=O)C1=C(C)N(Cc2ccc3c(c2)OCO3)C(=O)C1,0.7,-3,-2,-16,0.02,nt,nt,nt,nt,nt,nt
CC(C)C(c1nnnn1C1CCCCC1)N1CCc2ccccc21 (configuration not stated),nt,4,16,12,-0.78,nt,nt,nt,nt,nt,nt
Fc1ccccc1-c1n[nH]c(=S)n1CC1CCCO1 (configuration not stated),0.85,-4,-4,4,-0.64,nt,nt,nt,nt,nt,nt
Cc1cc(=O)oc2cc(OCC(=O)N/N=C/c3cc([N+](=O)[O-])ccc3O)ccc12,nt,5,-3,-1,0.31,nt,nt,nt,nt,nt,nt
COC(=O)Cn1cc(/C=N/NC(=O)COc2cccc3cccnc23)c2ccccc21,nt,15,-2,-16,0.91,nt,nt,nt,nt,nt,nt
COc1ccc(/C(O)=C2/C(=O)C(=O)N(CCN(C)C)C2c2ccccn2)cc1OC (configuration not stated),0.18,-16,8,15,4*,0.0089,0.0074,0.029,?,0.021,?
O=C(N/N=C/c1cn(-c2cccs2)nc1-c1ccccc1)c1ccccc1O,-0.088,-33,99*,60*,5.4*,0.0096,0.019*,0.032,0.011*,0.023,?
Cc1ccc([N+](=O)[O-])cc1N,0.084,-5,-2,0,1.6,nt,nt,nt,nt,nt,nt
CN(Cc1ccccc1)c1nc(N)nc(Cl)c1C=O,-3.4,3,-8,3,-5*,0.0072,0.0065,0.032,0.0039,0.012*,0.012
COc1cccc2sc(NNC(=O)C3COc4ccccc4O3)nc12 (configuration not stated),-0.44,6,15,-1,20*,0.021*,0.03*,?,0.019*,0.026*,0.021*
CC(=O)Nc1nc(=O)c2ccccc2s1,0.28,-5,-1,5,-0.073,nt,nt,nt,nt,nt,nt
COc1ccc(OC)c(-c2csc(NC(=O)Cn3[nH]c(=O)c4ccccc4c3=O)n2)c1,0.058,-166,4,-43,0.94,nt,nt,nt,nt,nt,nt
CCOC(=O)C(=O)c1cn(C2OCC(OC(C)=O)C(OC(C)=O)C2OC(C)=O)c2ccccc12 (configuration not stated),1.4,-10,-11,-20,0.9,nt,nt,nt,nt,nt,nt
COC(=O)c1ccc(NC(=O)C(=O)N2CCN(C(=S)Nc3ccc(OC)cc3)CC2)cc1,0.26,0,31,3,-0.45,nt,nt,nt,nt,nt,nt
S=C1CSc2ccccc2N1,nt,-26,-7,8,8.6*,0.0066,0.016*,0.033,0.014*,?,0.014*
CCCCOC(=O)C1=C(C)NC2=C(C(=O)CCC2)C1c1cc(OC)ccc1OC (configuration not stated),nt,-34,1,2,7.5*,0.0071,0.0056,0.029,0.0065,0.019,0.0092
COc1ccc(OC)c(C2C(C#N)=C(N)Oc3cc(N)ccc32)c1 (configuration not stated),nt,-32,0,23,-1.4,nt,nt,nt,nt,nt,nt
C/C(=N\NC(=S)NCc1ccccc1)c1cccc(Br)c1,0.32,22,-2,70*,4.8*,0.016,0.017*,0.029,0.0084,0.018,0.011
Cc1ccc(C)c(NC(=O)CN(C)S(=O)(=O)c2cccc3cccnc23)c1,0.82,-16,nt,nt,-0.42,nt,nt,nt,nt,nt,nt
CCOC(=O)C(=CNc1ccc(NC2=NCC(C)(C)S2)cc1)C(=O)OCC,nt,26,nt,nt,-2.1,nt,nt,nt,nt,nt,nt
COC(=O)NC(=S)N1CCOCC1,0.16,5,-10,-3,0.74,nt,nt,nt,nt,nt,nt
SMILES,ROMK mod,m-calpain inh,Lmaj promast,WT yeast gro inh,Cl transport mod,KCC2 sec1,KCC2 bumet counter,KCC2 secondary2,HEK counter1,KCC2 retest ouab,HEK293 Tl flux2
O=C(c1cc(-c2ccccn2)nc2ccc(Br)cc12)N1CCc2ccccc2C1,nt,18,12,43,nt,nt,nt,nt,nt,nt,nt
CCOC(=O)c1ccc(NC(=O)C2CCN(S(=O)(=O)c3ccccc3)CC2)cc1,nt,nt,13,17,-1,nt,nt,nt,nt,nt,nt
Cc1c(NC2=C(Cl)C(=O)N(c3ccccc3)C2=O)c(=O)n(-c2ccccc2)n1C,0.87,-3,-5,-1,-4.4*,?,0.0069,0.035,0.0045,0.021,0.011
COc1ccc(OCc2cccc(C(=O)O)c2)cc1,nt,-26,nt,4,nt,nt,nt,nt,nt,nt,nt
COc1ccc(/C=C/c2c([N+](=O)[O-])c(=O)n(C)c(=O)n2C)cc1,-0.38,16,36,-7,0.31,nt,nt,nt,nt,nt,nt
Cc1[nH]c2c(C)cccc2c1CN1CCC(CO)(Cc2ccccc2)CC1,nt,3,nt,nt,-0.11,nt,nt,nt,nt,nt,nt
CCOC(=O)C1(Cc2ccccc2)CCCN(Cc2cnn(CC)c2)C1 (configuration not stated),0.54,-16,16,8,0.08,nt,nt,nt,nt,nt,nt
Fc1ccc(-c2csc(=S)[nH]2)cc1,1.8,15,93*,62*,83*,0.039*,0.11*,0.047*,0.075*,0.087*,0.025*
CC(C)(C)C(=O)NC(=S)NNC(=O)c1ccc(Cl)cc1Cl,-0.53,-9,-7,-4,38*,0.031*,0.05*,0.039,0.053*,0.058*,0.017*
Cc1cccc(C(=O)Oc2ccccc2C(=O)N2CCOCC2)c1,nt,-10,nt,nt,-0.28,nt,nt,nt,nt,nt,nt
O=C(N/N=C/c1ccc2c(c1)OCO2)C(O)c1ccccc1 (configuration not stated),0.079,3,0,-13,4.7*,0.0079,0.0068,0.03,0.0066,0.02,0.0099
CC(=O)c1cccc(NC(=S)NC(=O)c2ccc(C)cc2)c1,-0.3,37,-7,10,7.2*,0.0059,0.013*,0.029,0.011*,?,0.012*
Cc1c(Nc2nc(-c3ccc(Cl)cc3)cs2)c(=O)n(-c2ccccc2)n1C,nt,13,-11,-10,-4.5*,0.0065,0.0052,0.024*,0.0058*,0.014*,?
CC(C)c1nc2c(c(=O)c3ccccc3n2C)c(=O)n1CCc1ccccc1,nt,18,nt,nt,-4.4*,0.01,0.022*,0.032,0.012*,0.021,0.011
